Compounds with a hit are over-represented: about 20% of the library has one in this group of screens.
Pf growth 48h – Primary qHTS for delayed death inhibitors of the malarial parasite plastid, 48 hour incubation. 5.9% of 310,000 active. Potency, µM (titrated, usually from 28.7 µM), for inactives: at the top dose activity change, negative = inhibition, usual class: inhibitors. P. falciparum luciferase growth in erythrocytes, 48 h; note: potency is the fitted concentration of half-maximal effect; % is set by controls: 0 for no effect and ±100 for the full control effect
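First compound was added to culture medium, then infected red cells at 0.1% parasitemia and 2% hematocrit (final). After incubation at 37 C under 5% CO2, luciferase detection reagent was dispensed and light output recorded.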
Pf growth 96h – Primary qHTS for delayed death inhibitors of the malarial parasite plastid, 96 hour incubation; P. falciparum luciferase reporter growth, 96 h; Potency, µM (series often up to 28.7 µM), inactives show top-dose activity change, negative = inhibition, hits mostly inhibitors; 6.9% of 320,000 active; AID 504834, 2011; note: potency is the fitted concentration of half-maximal effect; % is set by controls: 0 for no effect and ±100 for the full control effect
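Plates of compound plus infected erythrocytes (2% hematocrit, 0.05% parasitemia final) incubate 96 hours, 37 C, 5% CO2. Detection reagent added; reduced luminescence from the parasites' luciferase reporter flags inhibition.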
Shiga inhibitor – A qHTS for Small Molecule Inhibitors of Shiga Toxin; Vero cells, Shiga toxin protein synthesis inhibition reporter; inhibition, % at 38.7 µM; 9.2% of 290,000 active; AID 2315, 2010; in the data active = inhibition mostly above about 28%, no sharp cut-off; inactive = mostly below about 43%; note: 0% is about no effect
CHX counter – Cycloheximide Counterscreen for Small Molecule Inhibitors of Shiga Toxin; 12% of 300,000 active; cell reporter, cycloheximide protein synthesis inhibition counterscreen; AID 2314, 2010; max response, %; in the data active = max response mostly above about 13%, no sharp cut-off; inactive = mostly below about 14%; note: read at 38.3 µM for the half of the compounds with a filed dose; 0% is about no effect
HCMV antiviral – qHTS Assay for inhibitors of the human cytomegalovirus (HCMV). HFF cells, HCMV-luciferase reporter, 72 h; active compounds read low. activity change, negative = inhibition, % at 57.5 µM. 4.5% of 410,000 active. AID 1259415, 2018; in the data active = activity change below about -60%; inconclusive = no clear call, values can overlap the other calls; inactive = above about -39%; note: % is set by controls: 0 for no effect and ±100 for the full control effect
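Luciferase read-out from HCMV-luciferase-infected HFFs (MOI 1 PFU/cell) 72 h post infection at 37C; compounds added after 16 h cell attachment; activity normalized between buffer-only basal and Salinomycin (10uM) inhibitor controls.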
An asterisk follows results filed as active; [ ] = remark or other dose. Unless noted, calls come from the whole dose curve; as a rule, active = well fitted inhibition curve with a large enough effect; inconclusive = small, poorly fitted or top-dose-only effect, or another doubt; inactive = no such curve, though single readings can be large or run the other way.

COc1ccc(C(=O)/C=C/c2ccccc2C(F)(F)F)cc1 was read as Pf growth 48h inconclusive, Pf growth 96h inconclusive, Shiga inhibitor 28.5, CHX counter 25.9* and HCMV antiviral -34.6.
`Cc1ccc(-c2cc(C(F)F)nc(NCc3cccs3)n2)cc1` gave Pf growth 48h 11.4%, Pf growth 96h 2.62µM*, Shiga inhibitor 8.6, CHX counter -0.5 and HCMV antiviral 28.0.
`O=C(NNc1ncccc1Cl)c1c(Cl)cccc1Cl` gave Pf growth 48h -8.3%, Pf growth 96h inconclusive, Shiga inhibitor -5.5, CHX counter 6.3 and HCMV antiviral -67.2*.
Cc1cc(C)c(C#N)c(Nc2ccccc2)n1 was read as Pf growth 48h 9.2%, Pf growth 96h inconclusive, Shiga inhibitor -3.8, CHX counter 4.8 and HCMV antiviral 18.1.
O=C(Cn1ccc(NC(=O)OCc2ccccc2)nc1=O)NCC1CCCO1 (stereo not drawn) was read as Pf growth 48h 12.3%, Pf growth 96h inconclusive and HCMV antiviral 15.7.
CCOc1ccc(CN2CCC(n3nccc3NC(=O)CCCc3ccccc3)CC2)cc1 was read as Pf growth 48h inconclusive, Pf growth 96h -19.6%, Shiga inhibitor -3.8, CHX counter 6.9 and HCMV antiviral inconclusive.
CCN1CCN(/C=N/c2nc(C)cs2)CC1 was read as Pf growth 48h 98.9%, Pf growth 96h -13.4%, Shiga inhibitor 75.9*, CHX counter 33.1* and HCMV antiviral 66.0.
Cc1cccc(CSc2nn3c(=O)c(C)nnc3s2)c1 was read as Pf growth 48h 10.4µM*, Pf growth 96h inconclusive, Shiga inhibitor -11.0, CHX counter -6.2 and HCMV antiviral 15.3.
Screening OCCN1CCN(CCOc2cccc(Cl)c2)CC1 returned Pf growth 48h 21.9%, Pf growth 96h 1.65µM*, Shiga inhibitor 37.9, CHX counter 0.8 and HCMV antiviral 8.6.
CCOc1ccc(Cl)cc1-c1cc(C(=O)Nc2ccc(Br)cc2)[nH]n1 was read as HCMV antiviral -36.2.
`CCCOc1ccc(-c2nc3c(c(=O)[nH]c(=O)n3Cc3ccccc3)n2CCO)cc1OCC` gave Pf growth 48h inconclusive, Pf growth 96h inconclusive, Shiga inhibitor -17.3, CHX counter -5.5 and HCMV antiviral 55.4.
`Cc1ccc(-n2cc(C(C)(C)C)[nH]c2=S)cc1` gave Pf growth 48h inconclusive, Pf growth 96h 18.3%, Shiga inhibitor 18.2, CHX counter 28.8 and HCMV antiviral 2.8.
Screening FC(F)(F)c1ccccc1Cc1c(-c2ccccc2)nc2ccc(Cl)cn12 returned HCMV antiviral 23.9.
COc1ccc(-c2nc(C)c(CCNC(=O)c3cccs3)s2)cc1 was read as HCMV antiviral 42.4.
`CCN(CC)CCNCc1ccc(Br)cc1OCC(=O)NCc1ccccc1` gave Pf growth 48h inconclusive, Pf growth 96h 52.1%[5.75 µM], Shiga inhibitor -19.0, CHX counter -1.7 and HCMV antiviral inconclusive.
For COc1cccc2c1nc(C)c1cc(C)oc12 the results were Pf growth 48h 67.0%, Pf growth 96h -11.9%, Shiga inhibitor 40.0, CHX counter 36.3* and HCMV antiviral 34.2.
Screening CCOc1ccc(C(=O)N2CCn3c2nc2ccccc23)cc1 returned Pf growth 48h 10.6%, Pf growth 96h -20.5%, Shiga inhibitor -3.6, CHX counter -1.1 and HCMV antiviral inconclusive.
C[N+]1=C(/C=C/Nc2ccccc2Cl)C(C)(C)c2ccccc21 was read as Pf growth 48h 11.7µM*, Pf growth 96h inconclusive, Shiga inhibitor -8.1, CHX counter -3.7 and HCMV antiviral -32.7.
Screening CCCNC(=O)C1=CC(c2ccc3c(c2)OCO3)=NS(=O)(=O)N1C returned HCMV antiviral -6.5.
Screening CC(=O)c1cn(C(=O)c2ccc(Cl)cc2)c2ccccc12 returned Pf growth 48h 10.5%, Pf growth 96h 7.5%, Shiga inhibitor -3.3, CHX counter -1.2 and HCMV antiviral -66.8*.
For Cc1ccc(C(=O)c2c(NC(=O)CSc3nnc(N)s3)sc3c2CCCC3)cc1 the results were Pf growth 48h 11.7µM*, Pf growth 96h 5.22µM*, Shiga inhibitor 4.2, CHX counter 5.3 and HCMV antiviral inconclusive.
